Consider 24 compounds from PubChem BioAssay AID2661 (Broad Institute, 2010).

Structures are written as SMILES. Screen size: about 320,000 compounds; about 240 (0.075%) were called active. Many of the other results were omitted from the sample, so actives are more common in it than they were. Values without a mark were called inactive.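 Rule for the calls: active = inhibition at or above 25%, using the most active replicate where run in duplicate; inactive = inhibition below 25%.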

In this assay the target is Serine/threonine-protein kinase 33 (Homo sapiens) (UniProt Q9BYT3). Kind of assay: STK33 phosphorylation of MBP blockers – biochemical, ADP-Glo luminescence, homogeneous, cell-free, primary screen (AID 2661). The following applies: purified STK33, MBP phosphorylation, at 10 µM, active compounds read high.
Chain of Serine/threonine-protein kinase 33 (Homo sapiens) (Q9BYT3 whole entry, looked up): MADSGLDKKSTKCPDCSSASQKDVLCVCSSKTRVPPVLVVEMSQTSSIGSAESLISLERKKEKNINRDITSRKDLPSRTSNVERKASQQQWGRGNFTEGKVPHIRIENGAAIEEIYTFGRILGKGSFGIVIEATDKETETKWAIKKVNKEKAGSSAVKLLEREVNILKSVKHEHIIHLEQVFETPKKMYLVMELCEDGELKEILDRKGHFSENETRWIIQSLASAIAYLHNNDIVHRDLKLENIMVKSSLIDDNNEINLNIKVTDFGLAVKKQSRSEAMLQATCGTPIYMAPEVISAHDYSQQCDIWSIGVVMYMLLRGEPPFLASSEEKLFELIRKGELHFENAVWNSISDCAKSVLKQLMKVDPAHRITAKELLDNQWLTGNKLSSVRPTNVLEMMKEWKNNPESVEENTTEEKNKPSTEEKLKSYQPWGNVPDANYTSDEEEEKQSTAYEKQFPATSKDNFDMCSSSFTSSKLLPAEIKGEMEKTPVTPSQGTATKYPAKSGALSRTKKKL
For the compound `O=C(N[C@@H]1C/C=C\C[C@@H](CC(=O)N(CCO)Cc2ccccc2)C(=O)N[C@H](Cc2ccccc2)COC1=O)OCC1c2ccccc2-c2ccccc21`, the inhibition was -2.32%.
Consider `CC(NC(=O)COC(=O)CCC(=O)c1ccc(Cl)cc1)c1ccccc1` (centres undefined), for which the inhibition is 0.0433%.
Turning to `COc1ccc(OC)c(NC(=O)COC(=O)Cc2ccsc2)c1`, the inhibition is 0.647%.
The result for `O=C1OC[C@@H]2CCCN2C(=O)[C@H](CC(=O)N(CCO)Cc2ccccc2)C/C=C\CC[C@@H]1Cc1ccc(F)cc1` reads -0.762%; that for `O=C(CN1C(=O)c2ccc([N+](=O)[O-])cc2C1=O)Nc1nnc(C2CC2)s1`, -0.729%; that for `CC1CN(C(=O)c2ccc([N+](=O)[O-])s2)CC(C)O1` (centres undefined), -2.19%.
The result for `O=C1NC[C@@H](c2ccccc2)OC(=O)[C@H](Cc2ccc(F)cc2)CC/C=C/C[C@H]1CC(=O)N(CCO)Cc1ccccc1` reads -2.42%.
In the case of `O=C(Nc1ccccc1-c1ccccc1)c1cccs1`, the inhibition is 4.17%.
The value for `Cc1ccccc1SCC(=O)OCC(=O)N1CC(=O)Nc2ccccc21` was -0.869%.
Turning to `O=C(C[C@H]1C/C=C\C[C@@H](NC(=O)OCC2c3ccccc3-c3ccccc32)C(=O)O[C@@H](c2ccccc2)CNC1=O)N[C@H](CO)Cc1ccccc1`, the inhibition is 0.211%.
Take `CCn1c(=O)c([N+](=O)[O-])c(NCc2ccc3c(c2)OCO3)c2ccccc21`: the inhibition is 2.57%.
For `CCN(C(=O)CSc1cccc[n+]1[O-])c1ccccc1`, the inhibition was -2.46%.
For the compound `Cc1ccc(S(=O)(=O)N2CCCCC2)cc1NC(=O)CCNC(=O)c1ccccc1`, the inhibition was -0.0957%.
As to `CC(=O)c1c(C)[nH]c(C(=O)COC(=O)c2cccs2)c1C`, the inhibition is -3.01%.
Turning to `CCN(CC(=O)NCc1ccc(F)cc1)S(=O)(=O)c1ccc(Cl)s1`, the inhibition was 0.0366%.
Take `COc1cc(OC)cc(C(=O)NCC(=O)OCC(=O)NC(C)CCc2ccccc2)c1` (centres undefined): the inhibition is -0.78%.
With `O=C1N=C(N2CCc3ccccc3C2)S/C1=C\c1ccc(O)cc1`, the inhibition was 11%.
As to `COc1cc(N=Cc2c(O)[nH]c3ccccc23)cc(OC)c1OC`, the inhibition was 58.4% (active).
The result for `CC(=NNC(=O)c1ccc2nc[nH]c2c1)c1ccc(Br)cc1` reads -0.319%; that for `COc1ccc(C(=O)O)cc1S(=O)(=O)NC1CCN(Cc2ccccc2)CC1`, -0.986%.
The value for `Cn1cncc1C#Cc1c(-c2ccsc2)sc2ccccc12` was 0.202%; that for `Cc1ccc(NC(=O)c2ccc(Cl)nc2)cc1S(=O)(=O)N1CCOCC1` was -0.219%.
Turning to `CC(C)n1cnc2c(NCc3ccccc3)cc(N[C@@H](CO)Cc3ccccc3)cc21`, the inhibition was 0.0472%.
As for `O=C(NNC(=O)c1ccc(Cl)nc1)c1ccc(Br)cc1`, the inhibition is -0.906%.

In general, inhibition refers to the drop in the measured response relative to a control, in per cent.
